What was measured:
Assay in all cases: PBM binding z-score (relative to random genomic background probes); higher = stronger binding; sequences stand for … in GC…GCGATTGACAGCGTAGAATGAAGG
[1] = test system: FXR:RXRa (NR concentration 270 nM, RXRa partner concentration 90 nM)
Method in brief: (§1)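 Binding z-scores were set against random background probes. The data came from custom Agilent 4×180K protein-binding microarrays carrying double-stranded probes with 34-nt variable regions, incubated 1 h with ligand-free nuclear receptor dimers. Partner-specific antibodies detected binding, and scanned fluorescence was regression-normalized.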

[2] = test system: LXRa:RXRa (NR concentration 270 nM, RXRa partner concentration 90 nM)
Method in brief: as §1

[3] = test system: LXRa homodimer (NR concentration 270 nM)
Method in brief: as §1

[4] = test system: LXRb:RXRa (NR concentration 270 nM, RXRa partner concentration 90 nM)
Method in brief: as §1

[5] = test system: LXRb homodimer (NR concentration 270 nM)
Method in brief: as §1

[6] = test system: PPARa:RXRa (NR concentration 270 nM, RXRa partner concentration 90 nM)
Method in brief: as §1

[7] = test system: PPARg:RXRa (NR concentration 180 nM, RXRa partner concentration 90 nM)
Method in brief: as §1

[8] = test system: PPARg:RXRa 270nM:90nM, anti-RXR (NR concentration 270 nM, RXRa partner concentration 90 nM)
Method in brief: as §1

[9] = test system: PPARg:RXRa 30nM:10nM, anti-RXR (NR concentration 30 nM, RXRa partner concentration 10 nM)
Method in brief: as §1

[10] = test system: PPARg:RXRa 90nM:30nM, anti-RXR (NR concentration 90 nM, RXRa partner concentration 30 nM)
Method in brief: as §1

[11] = test system: PPARg:RXRa DBDmut IVT, anti-RXR (DBD mutation: RXRa K156A/R161A, NR concentration 270 nM, RXRa partner concentration 90 nM)
Method in brief: as §1

[12] = test system: PPARg:RXRa IVT, anti-PPARg (NR concentration 270 nM, RXRa partner concentration 90 nM)
Method in brief: as §1

[13] = test system: PPARg DBDmut:RXRa IVT, anti-PPARg (DBD mutation: PPARg1 K132A/R137A, NR concentration 270 nM, RXRa partner concentration 90 nM)
Method in brief: as §1

[14] = test system: PPARg DBDmut IVT, anti-PPARg (DBD mutation: PPARg1 K132A/R137A, NR concentration 270 nM)
Method in brief: as §1

[15] = test system: PPARg homodimer (NR concentration 180 nM)
Method in brief: as §1

[16] = test system: PXR:RXRa (NR concentration 270 nM, RXRa partner concentration 90 nM)
Method in brief: as §1

[17] = test system: PXR homodimer (NR concentration 270 nM)
Method in brief: as §1

[18] = test system: RARa:RXR (NR concentration 270 nM, RXRa partner concentration 90 nM)
Method in brief: as §1

[19] = test system: RARa homodimer (NR concentration 270 nM)
Method in brief: as §1

[20] = test system: RARb:RXRa (NR concentration 270 nM, RXRa partner concentration 90 nM)
Method in brief: as §1

## ATGTCTAGGTAAAGATAGTTCAGTGAATGCAAAT
[1]
  PBM binding z-score: 0.0456
[2]
  PBM binding z-score: 4.09
[3]
  PBM binding z-score: 0.552
[4]
  PBM binding z-score: 0.617
[5]
  PBM binding z-score: 0.0209
[6]
  PBM binding z-score: 0.376
[7]
  PBM binding z-score: 0.701
[8]
  PBM binding z-score: 0.217
[9]
  PBM binding z-score: 0.312
[10]
  PBM binding z-score: 0.184
[11]
  PBM binding z-score: 1.16
[12]
  PBM binding z-score: 1.51
[13]
  PBM binding z-score: 0.413
[14]
  PBM binding z-score: 1.23
[15]
  PBM binding z-score: 0.188
[16]
  PBM binding z-score: 0.798
[17]
  PBM binding z-score: 0.588
[18]
  PBM binding z-score: 0.428
[19]
  PBM binding z-score: 0.724
[20]
  PBM binding z-score: 0.63

## GCACCAAGGTGAATAGGTCGTTGATGAGTAGGCG
[1]
  PBM binding z-score: 0.712
[2]
  PBM binding z-score: 0.592
[3]
  PBM binding z-score: -0.472
[4]
  PBM binding z-score: 0.429
[5]
  PBM binding z-score: -0.835
[6]
  PBM binding z-score: 2.37
[7]
  PBM binding z-score: 1.17
[8]
  PBM binding z-score: 1.62
[9]
  PBM binding z-score: 0.404
[10]
  PBM binding z-score: 0.742
[11]
  PBM binding z-score: 2.07
[12]
  PBM binding z-score: 2.2
[13]
  PBM binding z-score: -0.106
[14]
  PBM binding z-score: -0.894
[15]
  PBM binding z-score: 1.01
[16]
  PBM binding z-score: 0.721
[17]
  PBM binding z-score: -0.261
[18]
  PBM binding z-score: 1.6
[19]
  PBM binding z-score: -0.487
[20]
  PBM binding z-score: 1.93

## GTACCAAGGTGAATAGGTCGTGGATGAGTAGGCG
[1]
  PBM binding z-score: 1.25
[2]
  PBM binding z-score: 1.07
[3]
  PBM binding z-score: -0.132
[4]
  PBM binding z-score: 0.395
[5]
  PBM binding z-score: -0.586
[6]
  PBM binding z-score: 2.47
[7]
  PBM binding z-score: 1.85
[8]
  PBM binding z-score: 2.35
[9]
  PBM binding z-score: 0.297
[10]
  PBM binding z-score: 1.3
[11]
  PBM binding z-score: 2.1
[12]
  PBM binding z-score: 2.87
[13]
  PBM binding z-score: 0.27
[14]
  PBM binding z-score: -0.568
[15]
  PBM binding z-score: 1.84
[16]
  PBM binding z-score: 0.978
[17]
  PBM binding z-score: -0.029
[18]
  PBM binding z-score: 2.11
[19]
  PBM binding z-score: 0.457
[20]
  PBM binding z-score: 2.09
